This note sets out measurements from PubChem BioAssay (NCI).

Among the test systems are HCT-15 colon; HT29 colon; SNB-75 CNS; SNB-19 CNS; U251 CNS; PC-3 prostate; SK-MEL-5 melanoma; UACC-62 melanoma; LOX IMVI melanoma; SK-MEL-2 melanoma; EKVX NSCLC; SN12C renal; TK-10 renal; ACHN renal; CAKI-1 renal; CCRF-CEM leukemia; MOLT-4 leukemia; SK-MEL-28 melanoma; UO-31 renal; A498 renal.
Experiment in all cases: NCI-60 one-dose screen, 48 h (100 = growth as untreated, 0 = no growth, -100 = all killed)
Conditions in all cases: 10 µM unless noted

This is part of a sample that, as a whole, favours compounds with a hit. Of some 83,000 tested, about 20% had one in any assay.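 Results are percent growth after 48 hours of single-concentration exposure. 100 means growth as in untreated cells, lower positive values show inhibition; negative values down to -100 show cell death.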 Unmarked numbers belong to inactive results. Active and inactive are the calls of the source. Rule for the calls: active = growth percent below 10; inactive = the rest.

As for `Oc1ccc(C(c2ccc(O)cc2)c2ccc(Br)cn2)cc1`, the growth is 15.6% with HCT-15 colon; 70.5% with HT29 colon; -10.3% (active) in the assay on SNB-75 CNS; 66.9% in the assay on SNB-19 CNS; 86.9% in the assay with U251 CNS; -17.1% (active) with PC-3 prostate. The growth was 85.5% with SK-MEL-5 melanoma; 38.9% in the assay on UACC-62 melanoma; -12.2% (active) in the assay with LOX IMVI melanoma; 31.6% with SK-MEL-2 melanoma; -37.1% (active) with EKVX NSCLC; 1.64% (active) in the assay on SN12C renal. Moreover, the growth in the assay on TK-10 renal is 4.53% (active); in the assay with ACHN renal, 21%; in the assay with CAKI-1 renal it was 79.5%; in the assay on CCRF-CEM leukemia it was 111%; with MOLT-4 leukemia, 101%.

Regarding `CC(C)c1ccc(Nc2ccc3c(OCCCN4CCN(C)CC4)cccc3n2)cc1`, the growth was -35.9% (active) in the assay on HCT-15 colon; -50.3% (active) in the assay on HT29 colon; 68.9% with SNB-75 CNS; 63.7% in the assay with SNB-19 CNS; 23.9% with U251 CNS; 62.9% in the assay with PC-3 prostate. Besides, the growth in the assay with SK-MEL-5 melanoma was 58.3%; in the assay with UACC-62 melanoma, 1.02% (active); in the assay with SK-MEL-28 melanoma, 13.7%; with SK-MEL-2 melanoma it was 105%; with EKVX NSCLC it was 80.7%; with SN12C renal it was 91.3%. Besides, the growth is 71.5% with UO-31 renal; 91% with TK-10 renal; 80.4% in the assay on ACHN renal; 64.4% in the assay on CAKI-1 renal; 77.8% with A498 renal; 30% with CCRF-CEM leukemia.

On to `CCOC(=O)C1=C(C)NC(SCc2cc(=O)oc3ccc(F)cc23)=N[C@@H]1c1cccc2ccccc12`, for which the growth is 93% in the assay with HCT-15 colon; 98.5% in the assay on HT29 colon; 98.8% in the assay on SNB-75 CNS; 101% in the assay on SNB-19 CNS; 102% with U251 CNS; 87.8% with PC-3 prostate. Moreover, the growth was 99.9% with SK-MEL-5 melanoma; 86% in the assay with UACC-62 melanoma; 109% in the assay on SK-MEL-28 melanoma; 85% in the assay with SK-MEL-2 melanoma; 114% with EKVX NSCLC; 93.3% in the assay with SN12C renal. Also, the growth was 79.9% in the assay on UO-31 renal; 105% in the assay on TK-10 renal; 91.9% with ACHN renal; 87.8% with CAKI-1 renal; 102% in the assay with CCRF-CEM leukemia; 84.7% in the assay on MOLT-4 leukemia.

Regarding `COC(=O)C(CC=O)C(=O)C(=O)Nc1cccc(C(F)(F)F)c1` (stereo not drawn), the growth in the assay with HCT-15 colon is 108%; in the assay on HT29 colon, 99.1%; with SNB-75 CNS it was 92.8%; in the assay on SNB-19 CNS, 102%; in the assay on U251 CNS it was 79.2%; in the assay on PC-3 prostate, 95.7%. In addition, the growth with SK-MEL-5 melanoma was 99.9%; with UACC-62 melanoma, 89.7%; in the assay with SK-MEL-28 melanoma it was 120%; with SK-MEL-2 melanoma it was 109%; with EKVX NSCLC, 92.1%; in the assay on SN12C renal, 92.2%. For the same compound, the growth in the assay with UO-31 renal is 86.6%; in the assay with TK-10 renal, 102%; in the assay with ACHN renal, 105%; with CAKI-1 renal it was 97.7%; in the assay with A498 renal it was 83.4%.

Consider `O=S(=O)(NCCCNc1nccc(-c2c(-c3cccc(O)c3)nc3occn23)n1)c1ccc(Cl)cc1`, for which the growth in the assay with HCT-15 colon is 98.7%; in the assay on HT29 colon, 36.3%; in the assay with SNB-75 CNS, 92%; in the assay with SNB-19 CNS it was 108%; in the assay with U251 CNS, 102%; in the assay on PC-3 prostate, 82.7%. The growth with SK-MEL-5 melanoma was 39.8%; with UACC-62 melanoma it was 9.05% (active); in the assay with SK-MEL-28 melanoma it was 30.3%; in the assay with SK-MEL-2 melanoma, 52.5%; in the assay on EKVX NSCLC, 99.6%; in the assay on SN12C renal it was 71.5%. Further, the growth was 89.8% in the assay with UO-31 renal; 143% in the assay on TK-10 renal; 81% in the assay with ACHN renal; 75.9% in the assay with CAKI-1 renal; 73.2% in the assay with CCRF-CEM leukemia; 71.3% in the assay on MOLT-4 leukemia.

Consider `CC(C)(C)[Si](C)(C)OC1[C@@H](O[Si](C)(C)C(C)(C)C)[C@@H](CNC(=O)NC(=O)CCl)O[C@H]1n1cnc2c(NC(=O)Nc3ccccc3)ncnc21` (stereo partly drawn), for which the growth with HCT-15 colon was 37.5%; with HT29 colon, -48.1% (active); in the assay on SNB-75 CNS, -66.2% (active); in the assay on SNB-19 CNS it was 6.83% (active); in the assay with U251 CNS, -75.6% (active); with PC-3 prostate it was -36.2% (active). In addition, the growth with SK-MEL-5 melanoma was -87.7% (active); in the assay with UACC-62 melanoma, -61.5% (active); in the assay with SK-MEL-28 melanoma, -79.5% (active); in the assay with SK-MEL-2 melanoma, 42.7%; in the assay with EKVX NSCLC, -40.4% (active); in the assay on SN12C renal, -50.3% (active). In addition, the growth in the assay on UO-31 renal is -75% (active); in the assay with TK-10 renal, 105%; with ACHN renal, -68.6% (active); in the assay on CAKI-1 renal, 37.9%; with A498 renal, 43.5%; with CCRF-CEM leukemia, -37.9% (active). Further, the growth with MOLT-4 leukemia is -43.8% (active).

For the compound `Cc1cc2c(C(=O)NCC#N)cccc2n1-c1nc2c(c(NCc3ccccc3)n1)CCCC2`, the growth in the assay on HCT-15 colon is -52.8% (active); in the assay on HT29 colon it was -3.71% (active); with SNB-19 CNS, -49.1% (active); with U251 CNS, -71% (active); with PC-3 prostate, -18.8% (active); in the assay on SK-MEL-5 melanoma, -93.4% (active). The growth in the assay on UACC-62 melanoma is -78.2% (active); with LOX IMVI melanoma, -85% (active); with SK-MEL-28 melanoma it was -28.2% (active); in the assay with SK-MEL-2 melanoma it was -44.7% (active); in the assay with EKVX NSCLC it was -18.8% (active); in the assay on SN12C renal, -67.9% (active). Besides, the growth with TK-10 renal was -17.7% (active); with ACHN renal it was -4.35% (active); in the assay with CAKI-1 renal, -2.84% (active); with CCRF-CEM leukemia, 7.4% (active); in the assay on MOLT-4 leukemia, -15.6% (active).

On to `OC(c1cccc(C(F)(F)F)c1)c1cnccc1NC1CCCCC1` (stereo not drawn), for which the growth in the assay on HCT-15 colon is 81.3%; in the assay on HT29 colon, 37.9%; with SNB-19 CNS, 89.3%; in the assay with U251 CNS it was 76%; in the assay on PC-3 prostate, 69.4%; in the assay on SK-MEL-5 melanoma, 69.6%. In addition, the growth with UACC-62 melanoma was 74%; with LOX IMVI melanoma, 82.4%; in the assay with SK-MEL-28 melanoma, 98.4%; with SK-MEL-2 melanoma, 92.6%; in the assay on EKVX NSCLC it was 77.6%; in the assay with SN12C renal it was 73.5%. Moreover, the growth is 52.2% in the assay on UO-31 renal; 82.7% in the assay with TK-10 renal; 87.2% in the assay with ACHN renal; 69.5% in the assay on CAKI-1 renal; 77.4% in the assay with A498 renal; 62% in the assay with CCRF-CEM leukemia. Moreover, in the assay with MOLT-4 leukemia, the growth was 71.6%.
